The whole screen tested about 2,400 compounds, of which about 25 (1%) were called active.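 Rule for the calls: active = replicate-average signal at least 3 plate SD below neutral wells, shown as high inhibition, flagging enzyme-inhibiting false positives; inactive = the rest.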 Only a sample is shown.
What follows are compounds tested on Beta-galactosidase (Escherichia coli), counter-screen for EBI2 antagonists (assay: inhibitors of purified bacterial beta-gal – biochemical, luminescence, single concentration, counter-screen for EBI2 antagonist project, confirmation (AID 652176;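 note: 0% = DMSO wells with enzyme and 100% = wells lacking enzyme; higher means stronger loss of beta-gal luminescence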)). Details: luminescent Galacton Star, 15 min, at 5 µM, active compounds read high.

SMILES	inhibition
Fc1ccc(N2CCN(Cc3cnc(Oc4ccc(Br)cc4)s3)CC2)cc1	3.88% (inactive)
O=C(NCc1ccc(Cl)cc1)c1cc(=O)nc2sc(-c3ccccc3)nn12	2.99% (inactive)
Cc1nc(-c2ccccc2)sc1C(=O)/C=C/c1ccccc1	12% (inactive)
Cc1ccc(CSCCNC(=O)CN(c2ccc(F)cc2)S(C)(=O)=O)cc1	3.75% (inactive)
Cc1cs/c(=N\N=C\c2ccc(O)cc2)n1Cc1ccco1	10% (inactive)
Cc1ccc(-n2ncc3c(=O)n(-c4ccc(C)c(C)c4)c(-c4ccco4)nc32)cc1	-11.1% (inactive)
Cc1ccc(S(=O)(=O)N2CCN(C(=O)CSc3cc(C)ccc3C)CC2)c(C)c1	2.31% (inactive)
CCN1CCN(C(=O)CSc2ccc(C)cc2)CC1	-12.6% (inactive)
O=C(COc1ccc2c(c1)CCC2)N1CCN(c2ccc(F)cc2)CC1	-10.9% (inactive)
COc1ccc(Nc2cc(Sc3ccc(OC)cc3)ncn2)cc1	8.03% (inactive)
COc1ccc(NC(=O)N2CCC(Cc3ccccc3)CC2)cc1	-4.45% (inactive)
Cc1ccc(OCC(=O)N2CCN(S(=O)(=O)c3ccc(Cl)s3)CC2)cc1C	0.1% (inactive)
O=C(c1cc2ccccc2s1)N1CCN(c2ccccn2)CC1	-19.7% (inactive)
Cc1cc(OCC(=O)N2CCN(c3ncccn3)CC2)ccc1Cl	2.13% (inactive)
COc1ccc(C(C(=O)NC2CCCCC2)N(C(=O)c2snc(C(N)=O)c2N)c2ccccc2OC)cc1 (centres undefined)	1.73% (inactive)
CCN(CC(=O)NCc1cccs1)C(=O)/C=C/c1ccc(C)cc1	1.05% (inactive)
Cc1ccc(SCC(=O)N2CCN(c3ccc(F)cc3)CC2)cc1	1.65% (inactive)
COc1cccc(-c2cc(C(=O)N3CCN(c4ccccc4OC)CC3)no2)c1	5.78% (inactive)
O=C(c1cc(=O)c2ccccc2o1)N1CCN(c2ccccc2)CC1	2.55% (inactive)
CC(=O)c1nn(-c2ccc(C)cc2)cc1C(=O)c1cccc(Br)c1	-0.17% (inactive)
O=C(Nc1ncc2c(n1)CC(c1ccco1)CC2=O)c1ccc(Cl)cc1 (centres undefined)	8.95% (inactive)
c1ccc(C(c2ccccc2)N2CCN(Cc3nnnn3C3CCCCC3)CC2)cc1	9.44% (inactive)
N#Cc1ccc(C2=CC(=O)C[C@H](c3ccc(Cl)cc3)C2)cc1	9% (inactive)
COc1ccc(CNC(=O)CN(c2ccc(OC)c(Cl)c2)S(=O)(=O)c2ccc(C)cc2)cc1	-10.2% (inactive)

Source: PubChem BioAssay AID652176 (Sanford-Burnham Center for Chemical Genomics, 2013)
